High-throughput results deposited in PubChem BioAssay by National Center for Advancing Translational Sciences (NCATS).
The list is not random: actives were taken first. Their share in the collection is about 14%.
FBPA Giardia inh – blocks Giardia fructose-bisphosphate aldolase activity; A8B2U2; purified Giardia FBPA; Potency, µM (titrated, usually from 59.6 µM), for inactives: at the highest dose activity, negative = inhibition, usual class: inhibitors; 290,000 tested, 0.71% active; also: potency is read from the fitted curve at half-maximal effect; nearly all actives have a fitted effect of over 55% in size
Target sequence (A8B2U2 whole entry, looked up): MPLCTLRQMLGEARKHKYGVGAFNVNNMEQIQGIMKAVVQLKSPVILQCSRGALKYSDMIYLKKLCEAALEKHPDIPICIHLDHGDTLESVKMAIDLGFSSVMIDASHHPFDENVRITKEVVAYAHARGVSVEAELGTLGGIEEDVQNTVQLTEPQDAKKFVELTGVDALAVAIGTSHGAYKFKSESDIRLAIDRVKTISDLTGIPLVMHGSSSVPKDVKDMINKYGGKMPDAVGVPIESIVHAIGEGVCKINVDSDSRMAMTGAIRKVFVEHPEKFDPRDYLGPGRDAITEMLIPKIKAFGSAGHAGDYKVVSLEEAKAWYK
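Giardia FBPA (40 nM reagent) was preincubated 10 min at RT with compound (up to 57.5 uM final), then substrate plus GAPDH/TPI/NAD/arsenate coupling system with diaphorase/resazurin was added; resorufin fluorescence (525/598 nm) was read after 20 min.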
HCMV inh – blocks human cytomegalovirus replication. HFF cells, HCMV-luciferase reporter, 72 h; stronger effect = lower value. activity change, negative = inhibition, % at 57.5 µM. 410,000 tested, 4.5% active; in the data active = activity change below about -60%; inconclusive = no clear call, values can overlap the other calls; inactive = above about -39%
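HFF cells seeded 16 h at 37C, treated with compounds, infected with luciferase-reporter HCMV at MOI 1 PFU/cell; luciferase read at 72 h post infection, normalized to buffer-only and Salinomycin controls.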
Pf growth 96h – P. falciparum growth inhibition at 96 hour, primary screen for plastid delayed-death inhibitors | Potency, µM (doses to about 28.7 µM), inactives show at the highest dose activity change, negative = inhibition, actives largely listed as inhibitors | P. falciparum luciferase reporter growth, 96 h | 320,000 tested, 6.9% active | AID 504834; also: potency is read from the fitted curve at half-maximal effect
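Erythrocytes infected with luciferase-expressing P. falciparum were dispensed at 2% hematocrit and 0.05% parasitemia (final), then incubated with compounds 96 hours at 37 C in 5% CO2. Luminescence after detection reagent addition reported growth.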
Sm TGR block – inhibitors of Schistosoma mansoni thioredoxin glutathione reductase | AID 485364 | purified TGR, DTNB reduction, TNB absorbance 405 nm | Q962Y6 | Potency, µM (series often up to 114 µM), without a hit: at the top dose activity change, negative = inhibition, hits mostly inhibitors | 360,000 tested, 3% active; also: potency is read from the fitted curve at half-maximal effect; nearly all actives have a fitted effect of over 60% in size
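First, TGR (20 nM dispensed) and NADPH were mixed with compound. Second, a 15 min room-temperature incubation followed. Third, further NADPH and then DTNB were added to start the reaction. Finally, TNB absorbance was monitored kinetically.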
Pf growth 48h – inhibits P. falciparum growth in the first generation, 48 h; P. falciparum luciferase growth in erythrocytes, 48 h; Potency, µM (series often up to 28.7 µM), for the others: at the top dose activity change, negative = inhibition, most hits filed as inhibitors; AID 504832; 310,000 tested, 5.9% active; also: potency is read from the fitted curve at half-maximal effect
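Growth was read as firefly luciferase luminescence after a 48 h, 37 C, 5% CO2 exposure of compounds to reporter-bearing P. falciparum cultures (0.1% parasitemia, 2% hematocrit final) in Albumax-supplemented RPMI 1640.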
* hit, by the source's call; ? = inconclusive; · = no result given; + = active, no number. Unless noted, calls follow the shape of the dose curve; as a rule, active = well fitted curve in the direction sought with a large enough effect; inconclusive = small, poorly fitted or top-dose-only effect, or another doubt; inactive = no such curve, though single readings can be large; an effect the other way counts as inactive or inconclusive. % is scaled to controls: 0 for no effect and ±100 for the full control effect.

SMILES	FBPA Giardia inh	HCMV inh	Pf growth 96h	Sm TGR block	Pf growth 48h
CNCCC(Oc1ccccc1C)c1ccccc1 (stereo not drawn)	-0.3%	·	?	·	?
CCOc1ccc(N2C(=O)C3C(c4ccccc4F)NN(C(=O)c4ccc(C)cc4)C3C2=O)cc1 (stereo not drawn)	-3.7%	10.0	-8.6%	50.1µM*	13.1%
COc1ccccc1NC(=O)c1oc2ccccc2c1NC(=O)COc1cccc(C)c1	·	14.1	·	6.8%	·
CCOC(=O)CN(C(=O)CSc1nnc2c(n1)[nH]c1ccc(OC)cc12)c1ccc(F)cc1	-13.0%	-2.5	7.5%	-30.0%	9.28µM*
O=C(NC1CCN(Cc2ccccc2)CC1)c1ccccc1OCc1ccccc1	3.4%	-13.8	9.28µM*	0.0%	?
COc1ccc(Cc2nc3c4cnn(-c5cccc(F)c5)c4ncn3n2)cc1	·	30.2	·	3.1%	·
CCOCCCNCc1ccc(Cl)cc1	-25.0%	2.8	37.2%	-0.7%	18.6%
Cc1noc(C)c1-c1cc(NCc2cccs2)ncn1	6.5%	·	·	·	·
COc1cc(Cl)cc(/C=C/c2ccc3ccccc3n2)c1OC(C)=O	-5.5%	-11.8	?	-12.5%	14.8%
CCOC(=O)c1cnn(-c2ccc(C(=O)Nc3cccc(C(C)=O)c3)cc2)c1N	·	7.2	·	3.7%	·
S=c1[nH]c(-c2ccccc2)cn1/N=C/c1cccs1	-0.2%	-30.4	11.7µM*	7.0%	?
CCN(c1ccc2c(c1)OCO2)S(=O)(=O)c1cc2c(cc1Br)CCN2C(=O)C1CC1	·	20.0	·	·	·
O=S1(=O)C2CC3C=CC2(CN1Cc1ccccc1)O3 (stereo not drawn)	10.3%	·	·	·	·
O=C(Nc1ccc(OC(=O)N2CCCCC2)cc1)N1CCOCC1	2.2%	+	12.6%	-4.4%	-7.3%
COc1ccccc1Cn1c(-c2ccccc2OC)nc2ccccc21	-5.3%	-67.6*	·	9.5%	·
FC(F)(F)c1ccccc1-c1ccc2ncnc(NCc3cccs3)c2c1	-3.2%	·	·	·	·
CCCNC(=O)COC(=O)/C=C/c1ccco1	-2.6%	-2.8	58.0%	44.7µM*	17.7%
CN1c2ccccc2C(C)(C)C12CC(c1cccc(S(=O)(=O)N3CCCC3)c1)=NO2 (stereo not drawn)	-3.6%	-71.8*	?	-5.9%	10.4µM*
CCOc1ccc(Nc2nc(N)c([N+](=O)[O-])c(NCc3ccccc3)n2)cc1	-6.4%	-17.6	?	16.9%	5.22µM*
O=C1C(Cc2ccc(F)cc2)SC(=Nc2ccccc2)N1c1ccccc1 (stereo not drawn)	1.7%	-10.4	?	-3.1%	10.4µM*
CCCN(C(=O)c1cc2c(s1)-c1ccccc1SC2)c1ccccc1F	·	-68.3*	·	-2.0%	·
FC(F)(F)c1cnc(C(c2ccccc2)c2ncn[nH]2)c(Cl)c1 (stereo not drawn)	-10.0%	5.6	35.4%	0.3%	-4.5%
CC1CCc2c(C(=O)NCC3CCCO3)csc2C1 (stereo not drawn)	-26.8%	10.2	-0.9%	-10.4%	40.3%
COC(=O)c1c(C(=O)OC)c(-c2ccc(OC)cc2)n2c1CS(=O)(=O)C2	1.4%	-74.0*	?	50.1µM*	?
O=C(NCCCn1cccn1)C1CCC(=O)N(CCc2ccccc2)C1 (stereo not drawn)	·	-6.8	-12.7%	-1.0%	-2.5%
SMILES	FBPA Giardia inh	HCMV inh	Pf growth 96h	Sm TGR block	Pf growth 48h
C=C1CCC2[C@](C)(CO)[C@H](O)CC[C@@]2(C)[C@@H]1/C=C/C1=CCOC1=O (stereo partly drawn)	·	-16.8	0.9%	?	1.0%
COc1ccccc1-n1cnc2cc(C(=O)NCc3ccco3)ccc21	0.1%	-13.3	29.5%	39.8µM*	?
COc1cccc(OC)c1C(=O)NC(=S)Nc1ccc(S(=O)(=O)Nc2nccs2)cc1	6.5%	?	10.7%	?	13.1µM*
NC(=O)CCC(NC(=O)OCc1ccccc1)C(=O)OCC(=O)c1ccccc1 (stereo not drawn)	·	59.0	·	·	·
O=C(CSc1nnc2c(n1)[nH]c1ccccc12)OCc1ccccc1	0.3%	13.2	?	8.7%	14.7µM*
Cc1cc2c(ccc3[nH]onc32)n1	?	-32.8	4.7%	31.6µM*	19.7%
Cc1nc2ccn(Cc3cccs3)c(=O)c2cc1C(=O)NCc1ccc(Br)cc1	·	-62.6*	·	-0.5%	·
CNC(=S)N/N=C/c1ccc(OCC(=O)Nc2c(C)cc(C)cc2C)c(OC)c1	-5.3%	-21.3	?	0.2%	13.1µM*
CN(Cc1ccccc1)C(=S)Nc1cccnc1	0.7%	-14.4	-4.9%	7.7%	-16.6%
CCCCCc1cc(=O)oc2c(C(CCN3CCCC(C)C3)c3ccc(N(C)C)cc3)c(OC)cc(OC)c12 (stereo not drawn)	-6.1%	·	8.28µM*	-33.1%	?
CC1Cc2ccccc2N1C(=O)CSc1nnc2c(n1)[nH]c1ccc(F)cc12 (stereo not drawn)	-8.8%	-23.8	-90.0%	-2.1%	1.47µM*
